These results are taken from PubChem BioAssay (NCATS).

Experiment [1] in a line: Validation screen for small molecules that induce DNA re-replication in MCF 10A normal breast cells (AID 463097). Note: nearly all actives have a fitted effect of over 60% in size. Note: potency is the fitted concentration of half-maximal effect. Summed up: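 Read-out is Hoechst total nuclear intensity by fluorescence scanning imager, flagging increased high-DNA-content nuclei. Compounds were incubated with MCF 10A cells for 48 hr (37 C, 5% CO2) before 40 min staining.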
Experiment [2] addresses DNA polymerase III PolC-type (Bacillus subtilis (strain 168)) (UniProt P13267). In words: qHTS Validation Assay for the Inhibitors of DNA Replication in Gram-Positive Bacteria (AID 485295). Note: potency is the fitted concentration of half-maximal effect. In outline: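 Double-stranded DNA product detected by PicoGreen fluorescence after EDTA quench. Compound incubated with B. subtilis holoenzyme (PolC, beta subunit, SSB, primase) before substrate addition; primed replication of M13Gori with dNTPs and NTPs at room temperature; DMSO defines 0% inhibition.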
(qHTS replaces the single test concentration by a dilution series.)

In experiment [3] the target is Tumor susceptibility gene 101 protein (Homo sapiens) (UniProt Q99816). As to the kind of experiment: qHTS Validation Assay for Iinhibitors of HIV-1 Budding by Blocking the Interaction of PTAP/TSG101 (AID 485342; calls by dose curve). In outline:
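Fluorescence polarization of 50 nM FITC-PTAP peptide bound to 10 uM Tsg101 binding domain was read after 20 min room-temperature incubation with compounds, in 10 mM HEPES pH 7.5, 0.15 M NaCl, 0.01% Tween 20.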

Experiment [4] concerns the target Beta-2 adrenergic receptor (Homo sapiens) (UniProt P07550). In words: qHTS validation assay of beta-arrestin-biased ligands of beta2-adrenergic receptor (AID 485366). Summed up:
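Screening used a titration range of up to 46 microM in a beta-arrestin recruitment Tango luciferase assay. Cells in 1% FBS medium were treated 18 hr at 37 degrees C, and luminescence was normalized to %Activity.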

In experiment [5] the target is Thioredoxin reductase 1, cytoplasmic (Rattus norvegicus) (UniProt O89049). In words: qHTS Assay for Substrates of Mammalian Selenoprotein Thioredoxin Reductase 1 (TrxR1) (AID 488772).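 Note: series mostly up to about 57 µM; a drop in NADPH fluorescence below the no-compound background marks a TrxR1 substrate.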 In outline: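 In this dual-purpose format, potential substrates are identified from the first fluorescence read after selenite addition, not from the 8-minute delta. Rat enzyme is preincubated with NADPH and then with compound at ~22 deg C.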

Experiment [6] shares this target. As to the kind of experiment: qHTS Assay for Inhibitors of Mammalian Selenoprotein Thioredoxin Reductase 1 (TrxR1) (AID 488773).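 Note: drop in NADPH fluorescence over an 8 min run after selenite addition; series mostly up to about 57 µM; nearly all actives have a fitted effect of over 40% in size.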 The following applies: Potency: inhibition. Summed up:
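Inhibition is scored from the loss of NADPH fluorescence between first and last reads of an 8-min kinetic run. Selenite (400 uM) was the substrate, added after 15 min compound preincubation at room temperature.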

Experiment [7] addresses Flap endonuclease 1 (Homo sapiens) (UniProt P39748). As to the kind of experiment: qHTS Validation Assay for the Inhibitors of Human Flap endonuclease 1 (FEN1) (AID 488816). Summed up:
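Enzyme reagent 10 nM; cpds pinned; 15 min RT preinc.; substrate 50 nM final; reads t=0 and 15 min; no-enzyme buffer wells as neg. control; normalized data, 4-parameter Hill fit.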

The target in experiment [8] is M-phase phosphoprotein 8 (Homo sapiens) (UniProt Q99549). In words: qHTS Validation Assay for Inhibitors for MPP8 Chromodomain Interactions with Methylated Histone Tails (AID 488949). Note: nearly all actives have a fitted effect of over 55% in size. Note: potency is the fitted concentration of half-maximal effect. Summed up: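 AlphaScreen proximity signal from streptavidin donor and Ni-chelate acceptor beads (10 ug/mL each) reported binding of MPP8 to trimethyl-K9 H3(1-18) peptide, both at 50 nM. The complex formed 30 min before a 30 min compound exposure at room temperature, in PBS pH 7.4.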

Experiment [9] deals with Chromobox protein homolog 1 (Homo sapiens) (UniProt P83916). In words: qHTS Validation Assay for Inhibitors of HP1-beta Chromodomain Interactions with Methylated Histone Tails (AID 488953). Note: nearly all actives have a fitted effect of over 50% in size. Note: potency is the fitted concentration of half-maximal effect. Summed up: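 Compounds pinned into a preassembled complex of HP1-beta and trimethyl-K9 histone H3(1-18) biotin peptide (50 nM each; PBS pH 7.4, 0.01% Tween-20). After 30 min, bead-based AlphaScreen detection followed.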

Experiment [10] has as its target Methanococcus maripaludis chaperonin (MmCpn) (UniProt Q6LX38). As to the kind of experiment: High-Throughput Screening for Modulators of Cytosolic Chaperonin Activity: MmCpn Primary Screen (AID 488978).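 Note: 50 nM MmCpn enzyme hydrolysing 30 µM ATP at 37 °C.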 Summed up:
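ATPase activity of 50 nM MmCpn was assayed with 30 uM ATP, 10 minutes at 37C, after a 5 min compound preincubation at room temperature. ADP production was read as HTRF emission at 590 and 665 nm.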

In experiment [11] the target is Transient receptor potential cation channel subfamily V member 1 (Homo sapiens) (UniProt Q8NER1). As to the kind of experiment: HTS Assay for Compounds that Act as Enhancers of the Vanilloid Receptor 1 (AID 488979). Summed up:
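TRPV1 cells loaded with Fluo-8 calcium dye; compound added and Ca2+ signal (ex 480/em 520 nm) followed 3 min, then capsaicin at EC20 added and read 2 more min to detect enhancement.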

Experiment [12] has as its target Thyrotropin receptor (Homo sapiens) (UniProt P16473). As to the kind of experiment: qHTS Assay for Antagonists of the Thyroid Stimulating Hormone Receptor (AID 488980). Note: series mostly up to about 58 µM. Summed up: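 Inhibition of cAMP raised by EC80 TSH (4 nM final) was read by HTRF, with lysate cAMP competing against cAMP-d2 for cryptate antibody after 30 min at room temperature. The cells were transfected HEK293 held in phosphodiesterase inhibitor RO 20-1724 at 70 uM.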

The target of experiment [13] is D(1A) dopamine receptor (Homo sapiens) (UniProt P21728). As to the kind of experiment: HTS Assay for Allosteric Agonists of the Human D1 Dopamine Receptor: Primary Screen for Agonists (AID 488981). Note: potency is the fitted concentration of half-maximal effect. Summed up:
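Tetracycline-induced HEK293 Trex D1 cells with forced coupling to calcium, loaded with no-wash calcium dye; kinetic fluorescence read 180 s after compound addition for agonism, then a further 180 s after an EC20 dopamine challenge for potentiation.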

Experiment [14] has as its target Ubiquitin carboxyl-terminal hydrolase 2 (Homo sapiens) (UniProt O75604). In words: qHTS Validation Assay for Inhibitors of Ubiquitin-specific Protease USP2a Using CHOP2 as the Reporter (AID 463106). In outline: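 Fluorescence read-out at Ex 485nm/Em 531nm after 60min RT, following addition of 25nM Ub-CHOP2 plus 25nM reporter substrate to USP2 core (10nM) pretreated 30min with compound. Data normalized to NEM full inhibition; concentration-response curves fitted.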

Experiment [15] is described as follows: qHTS Validation Assay to Find Inhibitors of Chronic Active B-Cell Receptor Signaling (AID 485345; active = well fitted curve in the direction sought with a large enough effect in the main read-out, with a control signal flat, not every such curve was filed as active). In outline:
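TMD8 ABC-DLBCL cells stably carrying doxycycline-inducible IkappaBalpha–green luciferase fusion plus unfused red luciferase; compounds 46 uM to 3 nM, 4 h at 37C with doxycycline. Corrected green/red luminescence ratio normalized to 10 uM MG-132 and basal cell wells; curves fitted.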

In experiment [16] the target is ATP-dependent 6-phosphofructokinase (Trypanosoma brucei brucei) (UniProt O15648). As to the kind of experiment: qHTS Validation Assay to Find Inhibitors of T. brucei phosphofructokinase (AID 485368). Particulars: outcome: dose series up to 57.5 µM. In outline: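 PFK-generated ADP was measured after 45 min at room temperature using ADP-Glo. The reaction contained 0.5 mM F6P and 0.1 mM ATP.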

The target in experiment [17] is D(1A) dopamine receptor (Homo sapiens) (UniProt P21728). In words: HTS Assay for Allosteric Agonists of the Human D1 Dopamine Receptor: Primary Screen for Antagonists (AID 488983).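 Note: calcium flux response to an EC80 dopamine challenge measured with no-wash dye; nearly all actives have a fitted effect of over 65% in size.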 In outline:
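In this primary screen, compounds are applied to calcium-dye-loaded HEK293 T-REx cells with force-coupled D1 expression induced overnight at 30 C. An EC80 of dopamine follows the 180 s compound phase, and calcium is monitored for a further 180 s.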

Inconclusive results are not listed. Some compounds were tested as several samples or in several runs, with calls that do not always agree. Activity calls are given as the source filed them. Unless noted, calls come from the whole dose curve; as a rule, active = well fitted curve in the direction sought with a large enough effect; inconclusive = small, poorly fitted or top-dose-only effect, or another doubt; inactive = no such curve, though single readings can be large; an effect the other way counts as inactive or inconclusive.

Sequence of D(1A) dopamine receptor (Homo sapiens) (P21728 whole entry, looked up): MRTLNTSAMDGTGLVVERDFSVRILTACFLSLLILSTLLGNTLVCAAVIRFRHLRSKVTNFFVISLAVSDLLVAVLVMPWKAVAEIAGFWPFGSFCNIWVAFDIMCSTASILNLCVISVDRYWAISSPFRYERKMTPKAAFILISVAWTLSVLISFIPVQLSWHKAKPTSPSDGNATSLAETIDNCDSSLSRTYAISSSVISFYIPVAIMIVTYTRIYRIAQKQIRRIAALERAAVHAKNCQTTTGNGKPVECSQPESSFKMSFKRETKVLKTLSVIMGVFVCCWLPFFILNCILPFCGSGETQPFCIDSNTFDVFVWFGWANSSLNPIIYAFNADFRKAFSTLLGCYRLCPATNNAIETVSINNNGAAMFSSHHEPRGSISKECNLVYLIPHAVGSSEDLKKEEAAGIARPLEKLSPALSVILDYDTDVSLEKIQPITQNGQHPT
Sequence of Flap endonuclease 1 (Homo sapiens) (P39748 whole entry, looked up): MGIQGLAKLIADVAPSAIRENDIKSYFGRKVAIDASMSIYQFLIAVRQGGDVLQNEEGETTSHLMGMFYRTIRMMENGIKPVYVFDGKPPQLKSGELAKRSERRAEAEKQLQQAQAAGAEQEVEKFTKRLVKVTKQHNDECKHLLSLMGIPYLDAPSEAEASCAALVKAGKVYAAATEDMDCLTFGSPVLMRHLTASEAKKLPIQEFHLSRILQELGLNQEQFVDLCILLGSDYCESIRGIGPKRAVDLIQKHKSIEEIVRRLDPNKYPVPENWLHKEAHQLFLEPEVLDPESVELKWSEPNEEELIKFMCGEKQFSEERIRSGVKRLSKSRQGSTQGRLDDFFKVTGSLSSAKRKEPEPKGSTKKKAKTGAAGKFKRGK
Sequence of Beta-2 adrenergic receptor (Homo sapiens) (P07550 whole entry, looked up): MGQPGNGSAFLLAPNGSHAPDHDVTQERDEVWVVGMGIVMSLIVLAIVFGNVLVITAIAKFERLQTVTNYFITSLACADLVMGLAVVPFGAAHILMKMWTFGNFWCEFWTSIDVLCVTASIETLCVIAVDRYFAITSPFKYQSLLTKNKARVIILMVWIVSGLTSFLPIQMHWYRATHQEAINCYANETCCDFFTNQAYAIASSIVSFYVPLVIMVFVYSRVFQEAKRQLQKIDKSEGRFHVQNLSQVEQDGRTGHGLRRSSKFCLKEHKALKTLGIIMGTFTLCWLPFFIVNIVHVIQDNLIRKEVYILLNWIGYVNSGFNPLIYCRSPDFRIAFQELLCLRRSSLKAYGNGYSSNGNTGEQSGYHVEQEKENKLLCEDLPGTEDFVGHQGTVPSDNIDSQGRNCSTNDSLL
Sequence of Thyrotropin receptor (Homo sapiens) (P16473 whole entry, looked up): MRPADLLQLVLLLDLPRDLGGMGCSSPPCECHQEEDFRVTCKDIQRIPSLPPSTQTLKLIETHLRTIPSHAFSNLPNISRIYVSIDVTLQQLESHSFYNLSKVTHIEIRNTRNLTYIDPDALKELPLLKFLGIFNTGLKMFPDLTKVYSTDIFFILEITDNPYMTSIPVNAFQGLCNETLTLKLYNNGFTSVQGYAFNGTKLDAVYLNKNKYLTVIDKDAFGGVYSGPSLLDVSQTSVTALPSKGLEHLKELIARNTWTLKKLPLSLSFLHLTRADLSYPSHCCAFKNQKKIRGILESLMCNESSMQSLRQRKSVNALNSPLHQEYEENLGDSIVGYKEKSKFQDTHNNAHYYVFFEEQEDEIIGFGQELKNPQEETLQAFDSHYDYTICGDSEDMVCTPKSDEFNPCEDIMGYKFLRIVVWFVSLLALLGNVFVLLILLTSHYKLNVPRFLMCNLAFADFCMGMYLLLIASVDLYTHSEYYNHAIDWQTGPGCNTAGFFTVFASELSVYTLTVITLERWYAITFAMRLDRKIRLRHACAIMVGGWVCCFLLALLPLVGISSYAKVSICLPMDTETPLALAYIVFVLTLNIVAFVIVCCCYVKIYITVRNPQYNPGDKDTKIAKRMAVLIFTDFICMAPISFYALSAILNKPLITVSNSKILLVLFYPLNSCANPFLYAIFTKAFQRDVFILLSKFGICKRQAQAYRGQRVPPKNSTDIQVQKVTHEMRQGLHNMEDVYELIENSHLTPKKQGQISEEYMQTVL
Sequence of DNA polymerase III PolC-type (Bacillus subtilis (strain 168)) (P13267 whole entry, looked up): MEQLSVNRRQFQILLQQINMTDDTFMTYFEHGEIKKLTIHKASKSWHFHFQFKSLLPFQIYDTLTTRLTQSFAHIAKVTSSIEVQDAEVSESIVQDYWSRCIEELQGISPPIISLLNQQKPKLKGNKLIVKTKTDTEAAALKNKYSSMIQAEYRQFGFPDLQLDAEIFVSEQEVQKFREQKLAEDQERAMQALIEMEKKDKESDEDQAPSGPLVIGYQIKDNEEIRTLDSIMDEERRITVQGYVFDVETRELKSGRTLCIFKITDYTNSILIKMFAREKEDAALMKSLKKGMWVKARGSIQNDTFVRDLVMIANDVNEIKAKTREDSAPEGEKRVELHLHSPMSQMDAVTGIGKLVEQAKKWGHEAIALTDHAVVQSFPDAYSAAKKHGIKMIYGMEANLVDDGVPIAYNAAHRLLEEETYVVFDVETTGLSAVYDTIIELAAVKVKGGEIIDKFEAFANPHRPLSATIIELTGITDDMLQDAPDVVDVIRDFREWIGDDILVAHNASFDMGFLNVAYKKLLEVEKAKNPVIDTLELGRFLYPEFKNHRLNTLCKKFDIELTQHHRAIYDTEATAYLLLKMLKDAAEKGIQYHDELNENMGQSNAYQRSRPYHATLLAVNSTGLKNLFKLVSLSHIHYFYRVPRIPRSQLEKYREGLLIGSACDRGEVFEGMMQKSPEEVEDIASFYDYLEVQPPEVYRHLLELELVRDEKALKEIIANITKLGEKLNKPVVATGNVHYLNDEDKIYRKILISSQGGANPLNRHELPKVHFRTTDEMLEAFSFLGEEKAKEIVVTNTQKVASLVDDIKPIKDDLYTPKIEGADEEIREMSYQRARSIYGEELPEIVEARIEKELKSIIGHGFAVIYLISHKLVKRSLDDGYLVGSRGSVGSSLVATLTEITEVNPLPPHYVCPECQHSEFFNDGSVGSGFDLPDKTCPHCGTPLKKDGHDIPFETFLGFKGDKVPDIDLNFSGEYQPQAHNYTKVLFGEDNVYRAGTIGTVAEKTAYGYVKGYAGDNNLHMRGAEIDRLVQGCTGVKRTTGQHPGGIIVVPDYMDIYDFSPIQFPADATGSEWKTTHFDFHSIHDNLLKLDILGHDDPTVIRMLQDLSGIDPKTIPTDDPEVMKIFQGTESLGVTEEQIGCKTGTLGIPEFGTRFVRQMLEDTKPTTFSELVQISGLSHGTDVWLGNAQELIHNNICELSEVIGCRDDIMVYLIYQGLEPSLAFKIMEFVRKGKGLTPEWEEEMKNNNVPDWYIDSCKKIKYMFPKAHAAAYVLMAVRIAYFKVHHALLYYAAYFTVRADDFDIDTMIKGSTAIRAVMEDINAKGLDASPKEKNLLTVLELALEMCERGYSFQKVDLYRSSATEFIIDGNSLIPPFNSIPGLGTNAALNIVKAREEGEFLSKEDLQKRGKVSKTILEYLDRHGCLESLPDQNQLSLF
Sequence of ATP-dependent 6-phosphofructokinase (Trypanosoma brucei brucei) (O15648 whole entry, looked up): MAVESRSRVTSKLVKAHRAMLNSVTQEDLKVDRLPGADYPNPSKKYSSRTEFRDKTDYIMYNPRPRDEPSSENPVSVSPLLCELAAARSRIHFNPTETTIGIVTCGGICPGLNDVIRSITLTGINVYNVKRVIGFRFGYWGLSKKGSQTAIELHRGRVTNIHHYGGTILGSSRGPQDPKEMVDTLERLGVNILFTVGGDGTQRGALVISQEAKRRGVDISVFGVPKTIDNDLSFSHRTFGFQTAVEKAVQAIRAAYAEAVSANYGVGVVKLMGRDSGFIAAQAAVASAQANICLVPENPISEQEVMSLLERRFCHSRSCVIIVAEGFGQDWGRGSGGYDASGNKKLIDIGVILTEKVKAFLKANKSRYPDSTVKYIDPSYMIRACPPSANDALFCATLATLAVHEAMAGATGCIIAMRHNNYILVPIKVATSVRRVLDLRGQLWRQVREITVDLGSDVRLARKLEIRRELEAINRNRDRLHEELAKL
Sequence of M-phase phosphoprotein 8 (Homo sapiens) (Q99549 whole entry, looked up): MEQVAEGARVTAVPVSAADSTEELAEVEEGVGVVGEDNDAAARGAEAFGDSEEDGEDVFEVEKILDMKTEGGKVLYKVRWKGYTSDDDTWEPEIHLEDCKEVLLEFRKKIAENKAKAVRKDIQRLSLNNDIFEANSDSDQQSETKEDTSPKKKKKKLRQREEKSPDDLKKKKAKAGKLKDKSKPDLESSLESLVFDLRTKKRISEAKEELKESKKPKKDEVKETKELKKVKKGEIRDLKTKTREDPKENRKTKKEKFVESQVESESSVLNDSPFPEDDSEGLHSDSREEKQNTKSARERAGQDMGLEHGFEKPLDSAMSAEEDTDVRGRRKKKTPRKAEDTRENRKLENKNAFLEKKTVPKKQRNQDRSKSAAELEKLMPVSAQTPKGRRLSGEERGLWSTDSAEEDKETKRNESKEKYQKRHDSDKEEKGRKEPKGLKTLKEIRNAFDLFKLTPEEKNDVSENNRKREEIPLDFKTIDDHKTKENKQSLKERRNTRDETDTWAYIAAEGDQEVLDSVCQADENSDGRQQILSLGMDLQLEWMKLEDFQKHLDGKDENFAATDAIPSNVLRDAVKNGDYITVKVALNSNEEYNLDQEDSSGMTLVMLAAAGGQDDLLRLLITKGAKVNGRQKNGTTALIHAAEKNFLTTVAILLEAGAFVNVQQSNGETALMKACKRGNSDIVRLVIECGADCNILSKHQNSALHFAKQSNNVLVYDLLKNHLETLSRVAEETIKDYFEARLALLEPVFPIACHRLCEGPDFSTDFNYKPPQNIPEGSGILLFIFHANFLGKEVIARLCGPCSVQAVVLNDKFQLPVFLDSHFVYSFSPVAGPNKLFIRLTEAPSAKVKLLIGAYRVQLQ
Sequence of Chromobox protein homolog 1 (Homo sapiens) (P83916 whole entry, looked up): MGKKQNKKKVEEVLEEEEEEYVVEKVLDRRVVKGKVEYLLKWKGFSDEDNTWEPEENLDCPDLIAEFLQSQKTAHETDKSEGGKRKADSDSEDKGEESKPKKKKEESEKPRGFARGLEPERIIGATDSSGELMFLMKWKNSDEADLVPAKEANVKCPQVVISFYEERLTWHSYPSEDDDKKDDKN

As for `CC(C)(Sc1ccc(CCN(CCCCC2CCCCC2)C(=O)NC2CCCCC2)cc1)C(=O)O`, the Potency is 12.6 µM (active) in experiment [1]; 26.7 µM (active) in experiment [2]; 56.2 µM (active) and inactive in experiment [8]; 56.2 µM (active) in [9]; 11.2 µM (active) in experiment [13]. For the same compound, the call in experiment [3], in experiment [4], in experiment [5], in experiment [10], in [11] and in [12] was inactive. In addition, the Potency result in experiment [6] and in experiment [7] was “inactive” in each case.
`OC(CN1CCC(Cc2ccc(F)cc2)CC1)c1ccc(Cl)cc1` (configuration not stated): the compound was classed as inactive in experiment [14], in experiment [3], in experiment [15], in experiment [4], in [16] and in [5]. Besides, the compound was called inactive in experiment [10] and in experiment [11]. Moreover, the Potency result in experiment [2], in [6], in experiment [7], in [8] and in experiment [9] was “inactive” in each case.
Consider `Cc1cc2c(C(C)C)c(O)c(O)c(C=O)c2c(O)c1-c1c(C)cc2c(C(C)C)c(O)c(O)c(C=O)c2c1O`, for which the outcome in [3], in experiment [4] and in experiment [10] was inactive.
For `N=c1nc(N2CCCCC2)cc(N)n1O`, the Potency result in experiment [1], in [2], in experiment [6], in experiment [7], in experiment [8] and in [9] was “inactive” each time. In addition, the Potency result in [13] and in experiment [17] was “inactive” in each case. The result in experiment [14], in experiment [3], in [15], in experiment [4], in experiment [5] and in experiment [10] was inactive. For the same compound, the outcome in experiment [11] and in experiment [12] was inactive.
With `Nc1nc2ccc(OC(F)(F)F)cc2s1`, the compound was called inactive in [14], in experiment [3], in [4], in [16], in experiment [5] and in experiment [10]. In addition, the outcome in [11] and in experiment [12] was inactive. For the same compound, the Potency result in experiment [2], in experiment [6], in [7], in experiment [8], in [9] and in experiment [13] was “inactive” each time. In addition, in experiment [17], the Potency result is “inactive”.
For the compound `CC(C)(C)NCC(O)c1ccc(O)c(CO)c1` (configuration not stated), the Potency entry in [1], in experiment [2], in experiment [6], in experiment [8], in [9] and in experiment [13] was “inactive” each time. Further, the Potency entry in [17] was “inactive”. Also, the compound was classed as inactive in experiment [14], in experiment [3], in experiment [15], in experiment [16], in experiment [5] and in experiment [10]. Also, the outcome in experiment [11] and in [12] was inactive.
For the compound `O=C(Nc1nc2ccccc2n1CCN1CCOCC1)c1cccc([N+](=O)[O-])c1`, the call in experiment [14], in experiment [3], in experiment [15], in [4], in experiment [5] and in experiment [10] was inactive. Besides, the Potency result in experiment [2], in experiment [6], in experiment [7], in experiment [8], in experiment [13] and in [17] was “inactive” each time.
Consider `Cc1oncc1C(=O)Nc1ccc(C(F)(F)F)cc1`, for which the compound was called inactive in [14], in [3], in experiment [4], in [16], in experiment [5] and in experiment [10]. For the same compound, the result in experiment [11] and in [12] was inactive. Also, the Potency result in experiment [2], in [6], in experiment [7], in experiment [8], in experiment [9] and in experiment [13] was “inactive” each time. The Potency result in [17] is “inactive”.
